Assay results: PubChem BioAssay (EPA / NIEHS)
Inconclusive results are not listed. Calls of active or inactive are those of the source. The calls were made as follows: active = hit-call score of the fitted dose curve at least 0.9, where 1 is the maximum; inconclusive = response in the unintended direction; inactive = score below 0.9.

test: TOX21_p53_BLA_p2_viability: Viability Assessment in the Tox21 HCT-116 p53 Agonism Beta-lactamase Assay, Phase 2 (AID 2283591);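 also: compound exposure lasted 16 h at 37 °C; actives lower the ATP signal meaning cytotoxicity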
From the text: TOX21_p53_BLA_p2 is a cell-based, single-readout assay that uses HCT116, a human intestinal cell line, […] in a 1536-well plate.TOX21_p53_BLA_p2_viability is an assay readout measuring cellular ATP content and detected with CellTiter-Glo Luciferase-coupled ATP quantitation.TOX21_p53_BLA_p2_viability used a type of viability reporter where loss-of-signal activity can be used to understand changes in the cell viability. Furthermore, this assay endpoint can be referred to as a secondary readout, because this assay has produced multiple assay endpoints where this one serves a viability function. To generalize the intended target to other relatable targets, this assay endpoint is annotated to the cell cycle intended target family, where the subfamily is cytotoxicity.
Thawing Method: Place 14 mL of pre-warmed thaw medium into a 15 mL of conical tub. Remove the vial of cells to be thawed from liquid nitrogen and thaw rapidly by placing at 37C in a water bath with gentle agitation for 1-2 minutes. Decontaminate the vial by wiping with 70% ethanol before opening in a biological safety cabinet. Transfer the vial contents drop-wise into 14 mL of thaw medium in a sterile 15-mL conical tub. Centrifuge cells at 900 rpm for 4 minutes and resuspend in thaw medium. Transfer contents to the T75 tissue culture flask containing Thaw Medium and place flask in a humidified 37C/5% CO2 incubator. Switch to growth medium at first passage.Propagation Method: Aspirate medium, rinse once in DPBS, add 0.25% Trypsin/EDTA and swirl to coat the cell evenly. Add an equal volume of Growth Medium to inactivate Trypsin after 2-3 minutes incubation at 37C. Centrifuge cells at 900 rpm for 4 minutes and resuspend in growth medium. Cell should be passage or fed at least twice a week.Assay Protocol: Harvest cells from culture in growth medium and resuspend in assay medium. 2.2 Dispense 4000 cells/5 uL/well into 1536-well black/clear bottom plates using a Multidrop dispenser. After the cells were incubated at 37C for 5 hours, 23 nL of compounds dissolved in DMSO were transferred to the assay plate by a PinTool resulting in a 217-fold dilution. Incubate the plates for 16 hours at 37C, 5% CO2. Add 1 uL of 6X LiveBLAzer FRET B/G (CCF4-AM) Substrate Mixture to each well using a BioRAPTR dispenser and incubate the plates at room temperature for 2 hours. Measure fluorescence intensity at 460 and 530 nm emission and 405 nm excitation by an Envision detector. Data is expressed as the ratio of 460nm/530nm emissions. Add 4 uL of Cell-titer Glo to each well using BioRAPTR and incubate the plates at room temperature for […]. For cell viability readout that measures cytotoxicity, 4 ul/well of CellTiter-Glo reagent was added into the assay plates using a Flying Reagent Dispenser. After 30 min incubation at room temperature, the luminescence intensity in the plates was measured using a ViewLux plate reader.

Row | SMILES | outcome | AC50
1 | O=C1CN(N=Cc2ccc([N+](=O)[O-])o2)C(=O)N1 | inactive | 
2 | CCCCCCCCCCCCCCO | inactive | 
3 | OCCOCCOCCO | inactive | 
4 | CCCCCCCCN(C)C | inactive | 
5 | O=C(O)c1cccc(C[C@@H]2COc3ccc(OCc4nc5cc(F)ccc5s4)cc3[C@@H]2O)c1 | inactive | 
6 | CCCCCCCCCCCCCCCCOS(=O)(=O)O | inactive | 
7 | c1ccc2ncccc2c1 | inactive | 
8 | O=S1(=O)CCCO1 | inactive | 
9 | Cc1cccc(O)c1C | inactive | 
10 | O=C(N[C@H](CO)[C@H](O)c1ccc([N+](=O)[O-])cc1)C(Cl)Cl | inactive | 
11 | CCCCCCCCCC | inactive | 
12 | OCc1c[nH]c2ccccc12 | inactive | 
13 | CCc1ccc(O)c(C(C)(C)C)c1 |  | 69.5 µM (active)
14 | CCn1nc(C)c2c1C(=O)NCC(c1ccc(O)cc1)=N2 | inactive | 
15 | CCCCC(CC)C(=O)OCCOCCOCCOC(=O)C(CC)CCCC (centres undefined) | inactive | 
16 | c1ccc2cc3ccccc3cc2c1 | inactive | 
17 | CC(=O)c1ccccc1 | inactive | 
18 | CC1(C)C(=O)N(Cl)C(=O)N1Cl | inactive | 
19 | C=CN1CCCC1=O | inactive | 
20 | NC(=O)NN=Cc1ccc([N+](=O)[O-])o1 | inactive | 
21 | NNC(=O)c1ccncc1 | inactive | 
22 | CC(C)c1nnc2ccc(-c3ocnc3-c3cc(F)ccc3F)cn12 | inactive | 
23 | CCCCN1C(=O)[C@@H]([C@H](O)C2CCCCC2)NC(=O)C12CCN(Cc1ccc(Oc3ccc(C(=O)O)cc3)cc1)CC2 | inactive | 
24 | OC(Cn1cncn1)(Cn1cncn1)c1ccc(F)cc1F | inactive | 
25 | OC(CCl)CCl | inactive | 
26 | CCCCCCCC/C=C\CCCCCCCC(=O)OC[C@@H](O)[C@H]1OC[C@H](O)[C@H]1O | inactive | 
27 | S=P(N1CC1)(N1CC1)N1CC1 | inactive | 
28 | CCOC(N)=O | inactive | 
29 | C[C@]12C=CC(=O)C=C1CC[C@H]1[C@@H]3C[C@@H](O)[C@](O)(C(=O)CO)[C@@]3(C)C[C@H](O)[C@@]12F | inactive | 
